Results filed as inconclusive are left out. A number with no mark means an inactive call. Activity calls are given as the source filed them. The call rests on the fitted dose curve; in most records, active means well fitted inhibition curve with a large enough effect; inconclusive means small, poorly fitted or top-dose-only effect; inactive means no such curve, though single readings can be large or run the other way.
Test: Primary qHTS for inhibitors of La Crosse Virus (LACV) - induced cell death in SH-SY5Y cells (AID 1508616);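 on activity change: top concentration of the series differs between compounds; 0% = infected DMSO wells and 100% = uninfected DMSO wells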
Settings: SH-SY5Y LACV cytopathicity rescue, ATP luminescence, 6 d; series mostly up to 4.29 µM; activity change: at the top concentration
Description: Assay Provider: Karin Peterson Ph.D.
National Institute of Allergy and Infection Diseases, National Institute of Health
La Crosse Virus (LACV) is a California serogroup mosquito-borne arbovirus, family Peribunyaviridae, which is an endemic pathogen in North America and can induce a rare, life-threatening neurological disease in children. LACV was first isolated in the early 1960s, from a summer "rural encephalitis" case in La Crosse, Wisconsin, USA. Since then, LACV encephalitis cases have been found in more than twenty states, with most cases in the Mississippi and Ohio River basins. The life cycle of LACV is maintained between the vector, the eastern tree-hole mosquito Aedes triseriatus, and vertebrate hosts including eastern gray squirrels (Sciurus carolinensis) and chipmunks (Tamiasstriatus grinseus). […] Most LACV infections in humans are asymptomatic or induce mild clinical symptoms of fever, headache, lethargy and vomiting. However, in some cases LACV can cause severe neuroinvasive disease, including encephalitis, meningitis, and meningoencephalitis, requiring hospitalization. To date, there is neither a licensed vaccine nor a Food and Drug Administration (FDA) approved antiviral therapy available to prevent or treat LACV encephalitis. The primary treatment for viral encephalitis is palliative care due to the lack of therapeutics. In the current study, we conducted a screen of 4,096 FDA approved and bioactive small molecules against LACV, by screening for rescue of LACV-induced cell death in SH-SY5Y cells.
LACV-induced cytopathicity assay
SEQUENCE No. (1,2, 3, etc.); […] (e.g., Cells, Incubation, Reagent, etc.); VALUE and DESCRIPTION.
1. Reagent; 2 uL; Cell solution.
3. Compounds; 23nL; Compound library
4. Reagent; 12 uL; LACV virus
6. Reagent; 24 uL; ATPLite (PerkinElmer)
7. Time; 5 min; Room temperature
8. Detection; Luminescence; View
NOTES (numbers refer to sequence above)
1. Seed 6000 SH-SY5Y cells (ATCC CRL-2266) in 2 microL/well media (DMEM/F12 10% FBS, 1x L-Glutamine, 1x Pyruvate, 1x NEAA, 1x Pen/Strep) in 384-well assay plates (tissue culture treated, white, solid bottom).
2. Incubate at 37 degrees C with 5% CO2 for 24 hr.
3. Dispense 23 nL/well compounds in DMSO via pin transfer.
4. Dispense 12 microL/well of LACV (LACV/human/1978) in media at 0.01 MOI.
5. Incubate at for 6 days at 37C 5% CO2
6. Dispense 24 microL/well of ATPLite 1step Luminescence assay system (PerkinElmer).
7. Incubate for 5 min at room temperature.
8. Read luminescence signal (Viewlux plate reader, PerkinElmer). Data was normalized with DMSO control wells containing LACV as 0%, and DMSO control wells without virus as 100%.
Potency means the concentration at half of the fitted maximal effect.

| Structure (SMILES) | activity change | Potency |
| --- | --- | --- |
| O=C(O)c1cc(=O)[nH]c(=O)[nH]1 | 6.83% | – |
| Cc1ncc([N+](=O)[O-])n1CCO | -2.05% | – |
| C[C@@H](NCCCc1cccc(C(F)(F)F)c1)c1cccc2ccccc12 | -1.45% | – |
| CC(C)(C)NC(=O)[C@H]1CC[C@H]2[C@@H]3CC[C@H]4NC(=O)C=C[C@]4(C)[C@H]3CC[C@]12C | 17.2% | – |
| CCOC(=O)[C@H](CCc1ccccc1)N[C@H]1CCc2ccccc2N(CC(=O)O)C1=O | 46.7% | – |
| OCc1ccc(-c2nn(Cc3ccccc3)c3ccccc23)o1 | 17.9% [at 9.63 µM] | – |
| N[C@@H](Cc1ccc(O)c(O)c1)C(=O)O | -0.943% [at 9.63 µM] | – |
| NC(N)=NC(N)=NCCc1ccccc1 | 5.76% | – |
| CN(CCOc1ccc(CC2SC(=O)NC2=O)cc1)c1ccccn1 (stereo not given) | 14.6% | – |
| COC(c1ccccc1)(c1ccccc1)[C@H](Oc1nc(C)cc(C)n1)C(=O)O | 9.76% | – |
| O=C(N[C@H](CO)[C@H](O)c1ccc([N+](=O)[O-])cc1)C(Cl)Cl | 22.3% [at 8.54 µM] | – |
| C[C@@H]1C[C@H]2[C@@H]3CCC4=CC(=O)C=C[C@]4(C)[C@@]3(Cl)[C@@H](O)C[C@]2(C)[C@@]1(OC(=O)c1ccco1)C(=O)CCl | 48% | – |
| NC(=O)N1c2ccccc2CC(=O)c2ccccc21 | 2.49% | – |
| C[C@]12C=CC(=O)C=C1CC[C@@H]1[C@@H]2C(=O)C[C@@]2(C)[C@H]1CC[C@]2(O)C(=O)CO | 11.9% | – |
| CC1=CC(=O)c2ccccc2C1=O | 15.2% | – |
| COc1cc(NS(=O)(=O)c2ccc(N)cc2)nc(OC)n1 | 13.8% | – |
| CC(C)C[C@H](NC(=O)[C@H](CCc1ccccc1)NC(=O)CN1CCOCC1)C(=O)N[C@@H](Cc1ccccc1)C(=O)N[C@@H](CC(C)C)C(=O)[C@@]1(C)CO1 | – | 355 nM (active) |
| CN(Cc1cc(Br)cc(Br)c1N)C1CCCCC1 | -18.2% | – |
| O=C(O)CSCC(=O)NC1CCSC1=O (stereo not given) | -6.46% | – |
| CCCc1nc(C)c2c(=O)[nH]c(-c3cc(S(=O)(=O)N4CCN(CC)CC4)ccc3OCC)nn12 | -29.4% | – |

| Structure (SMILES) | activity change | Potency |
| --- | --- | --- |
| CC1CC2C3CCC4=CC(=O)C=C[C@]4(C)[C@@]3(F)[C@@H](O)C[C@]2(C)[C@@]1(O)C(=O)CO (stereo not given in full) | 15% [at 9.63 µM] | – |
| NS(=O)(=O)c1cc2c(cc1Cl)NC(C(Cl)Cl)NS2(=O)=O (stereo not given) | 5.12% | – |
| Cn1c(=O)c2c(ncn2CC(O)CO)n(C)c1=O (stereo not given) | -1.99% | – |
| COc1ccc2cc3[n+](cc2c1OC)CCc1cc2c(cc1-3)OCO2 | -16.1% | – |
| O=S(=O)(O)CCS | 8.53% | – |
| N[C@@H](C(=O)N[C@@H]1C(=O)N2C(C(=O)O)=C(Cl)CS[C@H]12)c1ccccc1 | -11.4% [at 0.858 µM] | – |
| CCN(C)C(=O)Oc1cccc([C@H](C)N(C)C)c1 | 52.2% | – |
| NC(=O)c1ccc2[nH]ccc2c1 | -8.43% [at 9.63 µM] | – |
| NC(=O)c1cccc(N)c1 | 11.7% [at 9.63 µM] | – |
| CC(=O)[C@H]1CC[C@H]2[C@@H]3CC=C4C[C@@H](O)CC[C@]4(C)[C@H]3CC[C@]12C | 8.22% | – |
| O=C(O)c1cn(C2CC2)c2cc(N3CCNCC3)c(F)cc2c1=O | -0.218% | – |
| CCOC(=O)c1ccc(OC(=O)CCCCCN=C(N)N)cc1 | 17.7% | – |
| Cc1cc(NS(=O)(=O)c2ccc(N)cc2)no1 | -1.19% | – |
| Nc1nc(F)nc2c1ncn2[C@@H]1O[C@H](CO)[C@@H](O)[C@@H]1O | -1.2% | – |
| Cc1nnc(C(=O)NC(C)(C)c2nc(C(=O)NCc3ccc(F)cc3)c(O)c(=O)n2C)o1 | 8.71% | – |
| CCc1cc(C(N)=S)ccn1 | 37% | – |
| COc1c(N2CCNC(C)C2)c(F)cc2c(=O)c(C(=O)O)cn(C3CC3)c12 (stereo not given) | -6.46% | – |
| CCN(CC)CCn1c(=O)c(Cc2ccc(OC)cc2)nc2ccccc21 | 22% [at 9.63 µM] | – |
| COc1cc2ncnc(Nc3cccc(Cl)c3)c2cc1OC | 60.6% [at 9.63 µM] | – |
| COc1ncnc(NS(=O)(=O)c2ccc(N)cc2)c1OC | -6% | – |
